# Experimental data as given in PubChem BioAssay (NCATS).
# Values without a mark were called inactive. Inconclusive results are not listed. Activity calls are given as the source filed them. Calls follow the shape of the dose curve; as a rule, active = well fitted curve in the direction sought with a large enough effect; inconclusive = small, poorly fitted or top-dose-only effect, or another doubt; inactive = no such curve, though single readings can be large; an effect the other way counts as inactive or inconclusive.
# Tested on: not listed separately
# Test: Validation screen for small molecules that induce DNA re-replication in MCF 10A normal breast cells (AID 463097); also: 0% is about no effect; nearly all actives have a fitted effect of over 60% in size
# Conditions: MCF 10A cells, DNA re-replication phenotype imaging; series mostly up to 46.1 µM; re-replication induction: at the top concentration
# Summary of the method: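 250 MCF 10A cells/well; compound pin-transferred; 48 hr, 37 C, 5% CO2; Hoechst 40 min; imaged 405/500-530 nm. Hits = more high-intensity nuclei.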
Compound,re-replication induction [%],outcome
C=C(C)[C@H]1CN[C@H](C(=O)O)[C@H]1CC(=O)O,-1.64,–
CC(C)N(CCC(C(N)=O)(c1ccccc1)c1ccccn1)C(C)C (stereo not given),–,inactive
NCCc1ccc(O)cc1,-1.36,–
CCC1(c2ccc(N)cc2)CCC(=O)NC1=O (stereo not given),5.02,–
C[C@]12CCC(=O)C=C1CC[C@@H]1[C@@H]2CC[C@]2(C)C(=O)CC[C@@H]12,3.87,–
CC(C)c1cccc(C(C)C)c1O,-7.82,–
CC(C)(C)NCC(O)c1ccccc1Cl (stereo not given),3.16,–
CCCCC/C=C\C/C=C\C/C=C\C/C=C\CCCC(=O)NCC(=O)O,-1.33,–
CC(NC(C)(C)C)C(=O)c1cccc(Cl)c1 (stereo not given),-0.117,–
O=P1(N(CCCl)CCCl)NCCCO1 (stereo not given),-8.24,–
CN1C(=O)CCS(=O)(=O)C1c1ccc(Cl)cc1 (stereo not given),-1.52,–

# Target: Ubiquitin carboxyl-terminal hydrolase 2 (Homo sapiens) (UniProt O75604)
# Sequence (O75604 whole entry, looked up): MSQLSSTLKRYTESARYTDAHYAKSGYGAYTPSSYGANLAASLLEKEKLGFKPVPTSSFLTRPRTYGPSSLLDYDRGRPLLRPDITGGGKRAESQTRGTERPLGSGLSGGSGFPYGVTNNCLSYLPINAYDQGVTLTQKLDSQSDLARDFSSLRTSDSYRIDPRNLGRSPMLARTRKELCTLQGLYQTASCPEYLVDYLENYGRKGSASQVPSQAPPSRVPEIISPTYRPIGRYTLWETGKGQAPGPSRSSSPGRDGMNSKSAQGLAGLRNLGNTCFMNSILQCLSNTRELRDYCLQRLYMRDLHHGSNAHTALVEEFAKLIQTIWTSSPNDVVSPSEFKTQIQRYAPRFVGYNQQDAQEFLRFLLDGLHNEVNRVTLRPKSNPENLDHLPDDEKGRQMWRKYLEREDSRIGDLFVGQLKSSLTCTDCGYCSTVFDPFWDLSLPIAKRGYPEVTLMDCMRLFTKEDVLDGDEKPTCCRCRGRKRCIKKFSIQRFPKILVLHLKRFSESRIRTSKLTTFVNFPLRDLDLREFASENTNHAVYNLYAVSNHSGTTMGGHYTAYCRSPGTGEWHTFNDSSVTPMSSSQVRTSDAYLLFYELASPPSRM
# Test: qHTS Validation Assay for Inhibitors of Ubiquitin-specific Protease USP2a Using CHOP2 as the Reporter (AID 463106);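 also: plate controls were DMSO for no effect and full inhibition by NEM for full effect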
# Conditions: USP2a cleavage of CHOP2 reporter, enzymatic; series mostly up to 38.3 µM; activity, negative = inhibition: at the top concentration
# Summary of the method: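 USP2 core (10 nM final) was preincubated with compound 30 min at RT in pH 8.0 Tris/CaCl2/beta-ME/CHAPS buffer. Ub-CHOP2 and reporter substrate (25 nM final each) were then added, with fluorescence (Ex 485/Em 531) read after 60 min. Data were normalized to NEM full inhibition and fitted to concentration-response curves.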
Compound,"activity, negative = inhibition [%]",outcome
C=C(C)[C@H]1CN[C@H](C(=O)O)[C@H]1CC(=O)O,-0.342,–
CC(C)N(CCC(C(N)=O)(c1ccccc1)c1ccccn1)C(C)C (stereo not given),–,inactive
O=C(O)CCCc1ccc(N(CCCl)CCCl)cc1,-2.84,–
NCCc1ccc(O)cc1,3.18,–
CCC1(c2ccc(N)cc2)CCC(=O)NC1=O (stereo not given),0.187,–
CC(C)c1cccc(C(C)C)c1O,-0.035,–
CC(C)(C)NCC(O)c1ccccc1Cl (stereo not given),-0.586,–
Cc1ncsc1CCCl,1.09,–
CC(NC(C)(C)C)C(=O)c1cccc(Cl)c1 (stereo not given),3.38,–
O=P1(N(CCCl)CCCl)NCCCO1 (stereo not given),0.49,–
O=C(CCCN1CCC2(CC1)C(=O)NCN2c1ccccc1)c1ccc(F)cc1,1.39,–
O=c1[nH]oc2c1CCNC2,2.26,–
COc1ccc2c(c1OC)C(=O)O[C@H]2[C@@H]1c2cc3c(cc2CCN1C)OCO3,-1,–
CN1C(=O)CCS(=O)(=O)C1c1ccc(Cl)cc1 (stereo not given),-0.832,–

# Target: DNA polymerase III PolC-type (Bacillus subtilis (strain 168)) (UniProt P13267)
# Sequence (P13267 whole entry, looked up): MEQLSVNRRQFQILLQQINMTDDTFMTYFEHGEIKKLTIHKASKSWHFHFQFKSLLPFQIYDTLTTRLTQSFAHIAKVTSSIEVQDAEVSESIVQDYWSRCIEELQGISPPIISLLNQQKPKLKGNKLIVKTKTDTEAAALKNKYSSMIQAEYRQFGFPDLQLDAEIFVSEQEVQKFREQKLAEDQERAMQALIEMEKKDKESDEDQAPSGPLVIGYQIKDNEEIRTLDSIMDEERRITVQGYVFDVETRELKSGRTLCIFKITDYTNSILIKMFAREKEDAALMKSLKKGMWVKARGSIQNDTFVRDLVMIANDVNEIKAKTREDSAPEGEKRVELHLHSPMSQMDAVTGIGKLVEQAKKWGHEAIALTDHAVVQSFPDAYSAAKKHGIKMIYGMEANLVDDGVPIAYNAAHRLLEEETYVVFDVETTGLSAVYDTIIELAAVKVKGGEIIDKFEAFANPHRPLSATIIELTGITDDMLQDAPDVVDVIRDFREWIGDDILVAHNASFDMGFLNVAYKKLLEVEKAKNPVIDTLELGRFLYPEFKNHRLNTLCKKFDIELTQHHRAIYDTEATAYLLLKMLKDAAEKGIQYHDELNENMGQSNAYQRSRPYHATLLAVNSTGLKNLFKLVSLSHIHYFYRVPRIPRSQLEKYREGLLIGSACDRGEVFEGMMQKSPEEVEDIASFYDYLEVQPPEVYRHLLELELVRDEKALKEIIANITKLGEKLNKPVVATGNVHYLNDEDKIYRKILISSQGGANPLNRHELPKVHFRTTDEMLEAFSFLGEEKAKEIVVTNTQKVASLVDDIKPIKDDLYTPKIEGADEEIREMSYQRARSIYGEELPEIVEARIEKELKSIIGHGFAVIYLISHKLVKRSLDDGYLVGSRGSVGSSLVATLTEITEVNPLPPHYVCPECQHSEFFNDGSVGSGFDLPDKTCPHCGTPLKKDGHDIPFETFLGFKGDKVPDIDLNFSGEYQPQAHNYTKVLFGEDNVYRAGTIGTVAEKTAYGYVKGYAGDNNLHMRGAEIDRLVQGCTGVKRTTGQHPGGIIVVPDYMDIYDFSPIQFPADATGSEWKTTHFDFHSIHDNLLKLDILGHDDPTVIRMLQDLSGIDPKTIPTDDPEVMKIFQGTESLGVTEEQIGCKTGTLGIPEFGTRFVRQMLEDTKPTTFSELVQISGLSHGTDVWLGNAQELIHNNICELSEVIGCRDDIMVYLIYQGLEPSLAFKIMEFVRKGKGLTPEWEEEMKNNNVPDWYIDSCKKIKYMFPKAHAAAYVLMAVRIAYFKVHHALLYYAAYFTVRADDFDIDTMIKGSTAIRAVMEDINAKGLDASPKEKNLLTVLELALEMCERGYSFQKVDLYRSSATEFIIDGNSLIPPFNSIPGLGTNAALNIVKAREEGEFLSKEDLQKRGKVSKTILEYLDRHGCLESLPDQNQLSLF
# Test: qHTS Validation Assay for the Inhibitors of DNA Replication in Gram-Positive Bacteria (AID 485295);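 also: reconstituted holoenzyme with PolC plus beta clamp SSB and primase; PicoGreen fluorescence of double-stranded DNA made on primed circular M13 template; 0% = DMSO wells and -100% = EDTA-quenched background wells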
# Conditions: Gram-positive bacterial DNA replication assay; series mostly up to 57.1 µM; activity change, negative = inhibition: at the top concentration
# Summary of the method: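 PicoGreen fluorescence (ex 480–485/em 535–540 nm) reports dsDNA synthesized on ssM13Gori template with dNTPs/NTPs. Enzyme: holoenzyme rebuilt from purified PolC, beta subunit, SSB and primase. Compound preincubated before substrate addition; RT throughout.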
Compound,"activity change, negative = inhibition [%]",outcome
C=C(C)[C@H]1CN[C@H](C(=O)O)[C@H]1CC(=O)O,4.65,–
CC(C)N(CCC(C(N)=O)(c1ccccc1)c1ccccn1)C(C)C (stereo not given),–,inactive
O=C(O)CCCc1ccc(N(CCCl)CCCl)cc1,-3.12,–
NCCc1ccc(O)cc1,3.64,–
CCC1(c2ccc(N)cc2)CCC(=O)NC1=O (stereo not given),4.58,–
CC(C)c1cccc(C(C)C)c1O,3.78,–
CC(C)(C)NCC(O)c1ccccc1Cl (stereo not given),0.594,–
CCCCC/C=C\C/C=C\C/C=C\C/C=C\CCCC(=O)NCC(=O)O,-8.45,–
Cc1ncsc1CCCl,2.14,–
CC(NC(C)(C)C)C(=O)c1cccc(Cl)c1 (stereo not given),2.32,–
O=P1(N(CCCl)CCCl)NCCCO1 (stereo not given),-5.68,–
O=C(CCCN1CCC2(CC1)C(=O)NCN2c1ccccc1)c1ccc(F)cc1,4.38,–
O=c1[nH]oc2c1CCNC2,7.53,–
COc1ccc2c(c1OC)C(=O)O[C@H]2[C@@H]1c2cc3c(cc2CCN1C)OCO3,5.17,–
CN1C(=O)CCS(=O)(=O)C1c1ccc(Cl)cc1 (stereo not given),-0.798,–
